Bioassay records as filed in PubChem.
Pf Dd2 inh = P. falciparum Dd2 growth inhibitors, primary screen, SYBR Green fluorescence, single dose replicates. 72 h; active compounds read low. activity change, % at 10 µM. 2.3% of 94,000 active; in the data active = activity change below about -80%; inconclusive = no clear call, values can overlap the other calls
C diff growth = C. difficile growth inhibitors, primary screen, HTS. Clostridium difficile clinical isolate growth, OD600, 24 h; active compounds read low. growth activity, negative = inhibition, % at 16 µg/mL (by protocol). 0.25% of 86,000 active. AID 1259249, 2017;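 active = mean growth activity at or below -80% and every replicate also at or below -80%; inconclusive = mean at or below -80% but some replicate above -80%; inactive = mean growth activity above -80%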;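 note: 0% = DMSO wells and -100% = levofloxacin 16 µg/mL wells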
Tcruzi prolif = T. cruzi intracellular proliferation inhibitors, primary screen, cell-based, beta-gal Tulahuen parasites, NIH3T3 host, luminescence; T. cruzi beta-gal in NIH3T3, GalScreen luminescence, 90 h; inhibition, % at 8.34 µM; 5.9% of 77,000 active; AID 624255, 2012;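 active = mean inhibition above about 93%, with at least 55% of replicates each passing it, limit read from the data, passing the limit was not always enough; inconclusive = only one of those two conditions holds; inactive = neither condition holds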
Numbers without * were called inactive; ? = inconclusive; / = not tested or not shown; ! = not active in a repeat. Compounds with a hit are over-represented: about 6.8% of the library has one in this group of screens.

SMILES	Pf Dd2 inh	C diff growth	Tcruzi prolif
O=C(C[C@@H]1CC[C@@H](NC(=O)Nc2ccc3c(c2)OCO3)[C@@H](CO)O1)NCc1ccc2c(c1)OCO2	-28	1	-9
COc1cccc(-c2ccc3n(c2=O)C[C@H]2[C@H](CO)[C@@H](C(=O)N4CCOCC4)N[C@@H]32)c1	-4	-2	65
Cc1noc(C)c1S(=O)(=O)N(C)C[C@@H]1OCCCC[C@@H](C)Oc2ccc(NC(=O)Nc3ccc(C(F)(F)F)cc3)cc2C(=O)N([C@@H](C)CO)C[C@@H]1C	-15	20	86
O=C(C[C@H]1C[C@@H]2c3cc(NC(=O)c4cccnc4)ccc3O[C@@H]2[C@@H](CO)O1)NCc1ccncc1	13	-1	-9
N#Cc1ccc(-c2ccc([C@@H]3[C@H]4CN(C(=O)Cc5ccccc5)CC(=O)N4[C@H]3CO)cc2)cc1	-9	2	/
COc1ccc(NC(=O)Nc2ccc3c(c2)C(=O)N([C@H](C)CO)C[C@@H](C)[C@H](CN(C)CC2CCCCC2)O3)cc1	-4	2	44
C[C@H]1CN([C@@H](C)CO)C(=O)c2cc(C#Cc3ccccc3F)cnc2O[C@H]1CN(C)S(C)(=O)=O	0	/	49
COCC#Cc1cnc2c(c1)C(=O)N([C@@H](C)CO)C[C@@H](C)[C@@H](CN(C)C(=O)Cc1ccncc1)O2	41	-2	-4
COc1ccccc1CNC(=O)C[C@H]1C[C@H]2c3cc(NC(=O)Cc4ccncc4)ccc3O[C@H]2[C@@H](CO)O1	-82*	7	-27
C[C@@H]1CCCCO[C@@H](CN(C)Cc2ccc(Cl)c(Cl)c2)[C@H](C)CN([C@H](C)CO)C(=O)c2cc(NC(=O)Nc3ccc4c(c3)OCO4)ccc2O1	-88*	12	98
C/C=C/c1ccc2c(c1)[C@H]1[C@H](CCN1S(=O)(=O)c1ccccc1C)[C@@H](CO)N2	-87*	-3	/
Cc1ccc(S(=O)(=O)N(C)C[C@H]2OCCCC[C@H](C)Oc3ccc(NC(=O)NC4CCCCC4)cc3C(=O)N([C@H](C)CO)C[C@H]2C)cc1	-83*	-3	85
Cc1noc(C)c1NC(=O)N[C@H]1CC[C@H](CC(=O)N2CCN(C)CC2)O[C@H]1CO	21	-2	-12
CC(C)C#Cc1ccc([C@@H]2[C@@H](CO)N3C(=O)CN(C(=O)C4CCCCC4)C[C@@H]23)cc1	-85*	50	/
CN(C)CC#Cc1ccc([C@@H]2[C@H]3CN(C(=O)Nc4ccc(F)cc4)CCCCN3[C@H]2CO)cc1	20	-4	21
CCCC#Cc1cnc2c(c1)C(=O)N([C@@H](C)CO)C[C@@H](C)[C@H](CN(C)C(=O)Nc1cc(F)ccc1F)O2	-83*	-9	/
N#C[C@@H]1[C@H](c2ccccc2C2=CCCC2)[C@H](CO)N1C(=O)C1CCCC1	-6	4	/
C[C@@H]1CN([C@@H](C)CO)C(=O)c2cc(C#CCN(C)C)cnc2O[C@@H]1CN(C)Cc1ccc(F)cc1	-14	-4	9
COc1ccc(CN(C)C[C@@H]2Oc3ccc(NC(=O)CCCCCC(=O)Nc4ccccc4N)cc3CC(=O)N([C@@H](C)CO)C[C@@H]2C)cc1	-87*	-3	/
COc1cccc(CN2CCCCN3[C@H](C2)[C@@H](c2ccc(-c4cccnc4)cc2)[C@@H]3CO)c1	-62	4	73
O=C(c1ccccc1)N1C[C@H]2[C@@H](c3ccccc31)[C@H](CO)N2Cc1cc(F)ccc1F	3	12	15
C[C@@H]1CN([C@@H](C)CO)C(=O)c2cccc(NC(=O)CCCCCC(=O)Nc3ccccc3N)c2O[C@@H]1CN(C)Cc1ccc(C(F)(F)F)cc1	-92*	/	94
COc1ccc(C#Cc2ccc3c(c2)[C@H]2[C@H](CCN2C(=O)c2ccccn2)[C@H](CO)N3)cc1	-88*	50	/
CC(=O)N1[C@@H]2Cn3c(cccc3=O)[C@H]1[C@@H](C(=O)N1CCc3ccccc3C1)[C@@H]2CO	-4	3	-16
C[C@@H]1CN([C@H](C)CO)C(=O)c2cc(NC(=O)Cc3cn(C)c4ccccc34)ccc2O[C@@H]1CN(C)S(=O)(=O)c1ccccc1	-1	-6	38
SMILES	Pf Dd2 inh	C diff growth	Tcruzi prolif
CO[C@H]1CN(C)C(=O)c2cc(NC(=O)Nc3ccc(C(F)(F)F)cc3)ccc2OC[C@H](C)NC[C@H]1C	-88*	/	-16
C[C@H]1CN([C@@H](C)CO)C(=O)c2cccc(NC(=O)Nc3ccccc3)c2O[C@H]1CN(C)C(=O)Nc1ccc2c(c1)OCO2	-17	/	21
C[C@@H]1CCCCO[C@H](CN(C)Cc2ccc(Cl)c(Cl)c2)[C@@H](C)CN([C@H](C)CO)C(=O)c2cc(NC(=O)Nc3ccccc3)ccc2O1	2	9	90
C/C=C/c1ccccc1[C@@H]1[C@H](C#N)N(c2nc(CC)cs2)[C@H]1CO	-7	-6	/
C[C@@H]1CN([C@H](C)CO)C(=O)c2cc(NC(=O)c3ccncc3)ccc2O[C@@H](C)CCCCO[C@H]1CN(C)Cc1ccc(Cl)c(Cl)c1	-86*	13	/
Cc1ccc(-c2ccc3c(c2)O[C@@H](CN(C)C(=O)NC(C)C)[C@@H](C)CN([C@@H](C)CO)S3(=O)=O)cc1	-26	1	70
COc1ccc2c3c(n(C)c2c1)[C@@H](CO)N(CC1CCOCC1)CC31CCN(C(C)=O)CC1	-3	2	/
COc1ccc(C#Cc2ccc3c(c2)[C@H]2[C@H](CCN2C(=O)c2ccccn2)[C@@H](CO)N3)cc1	-91*	37	/
C[C@H](CO)N1C[C@H](C)[C@@H](CN(C)C(=O)Nc2ccccc2)Oc2ccc(NC(=O)Cn3cnnn3)cc2CC1=O	21	0	9
C[C@@H]1CN([C@H](C)CO)C(=O)c2cccc(NS(=O)(=O)c3ccc(Cl)cc3)c2O[C@@H]1CN(C)S(=O)(=O)c1cccs1	-2	-9	44
C[C@@H]1CN([C@@H](C)CO)C(=O)c2cc(NC(=O)CCC(F)(F)F)ccc2O[C@@H](C)CCCCO[C@H]1CN(C)C(=O)Nc1ccc(C(F)(F)F)cc1	-31	8	105
C[C@@H]1CCCCO[C@H](CN(C)Cc2ccc3c(c2)OCO3)[C@H](C)CN([C@H](C)CO)C(=O)c2cc(NS(=O)(=O)c3ccc(Cl)cc3)ccc2O1	-83*!	/	81
C[C@H](CO)N1C[C@H](C)[C@H](CN(C)Cc2ccc(C(=O)Nc3ccccc3N)cc2)Oc2ccc(NC(=O)Nc3ccc(C(F)(F)F)cc3)cc2C1=O	-80*	40	/
COc1ccc(NC(=O)Nc2ccc3c(c2)C(=O)N([C@H](C)CO)C[C@H](C)[C@H](CN(C)CC2CCCCC2)OCCCC[C@@H](C)O3)cc1	-62	-1	67
C[C@@H]1CN([C@@H](C)CO)C(=O)c2cc(NS(=O)(=O)c3ccc(Cl)cc3)ccc2O[C@@H](C)CCCCO[C@@H]1CN(C)S(=O)(=O)c1ccccc1	-65	-4	83
Cc1ccccc1S(=O)(=O)N1CCCCN2[C@H](C1)[C@@H](c1ccc(-c3cncnc3)cc1)[C@@H]2CO	-10	-2	78
COc1cccc(S(=O)(=O)N2CCC3(CC2)CN(C(=O)Nc2ccc(F)cc2)[C@H](CO)c2[nH]c4cc(OC)ccc4c23)c1	-63	1	/
C[C@@H]1CN([C@@H](C)CO)C(=O)c2cccc(NC(=O)Nc3ccc(F)cc3)c2O[C@@H]1CN(C)Cc1ccc(C(F)(F)F)cc1	-48	-92*	54
CCC(=O)N1CC2(CCN(C(=O)Nc3ccc(F)cc3)CC2)c2c([nH]c3cc(OC)ccc23)[C@H]1CO	-84*	4	/
